Shown are actives, neighbours in structure and some others; about 18% of the full set was active somewhere.
KAT2A inh – inhibitors of human GCN5L2 histone acetyltransferase. GCN5L2 HAT assay, ThioGlo1 CoA-SH fluorescence. Potency, µM (doses to about 58.9 µM), for inactives: at the highest dose activity change, negative = inhibition, usual class: inhibitors. hit rate 0.21% among 390,000. AID 504327
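GCN5L2 (20 nM) in 50mM HEPES pH 7.5, 0.1mM EDTA, 0.01% Tween-20 preincubated 15 min with compounds at room temperature. Reaction started with H3(1-25) 75uM, acetyl-CoA 70uM, ThioGlo1 50uM; CoA-thiol fluorescence (Ex340/Em540) read at 0 and 20 min.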
DT40 TDP1 no CPT – qHTS for Inhibitors of human tyrosyl-DNA phosphodiesterase 1 (TDP1): qHTS in cells in absence of CPT; DT40 Tdp1-/- hTDP1 cells, no CPT, ATP luminescence, 48 h; Potency, µM (titrated, usually from 46.2 µM), for inactives: top-dose activity change, negative = growth inhibition, hits mostly inhibitors; hit rate 15% among 420,000; also: nearly all actives have a fitted effect of over 55% in size
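Luminescent ATP content (CellTiter-Glo) served as the growth readout. Knockout chicken DT40 cells expressing human TDP1 were exposed to compounds without camptothecin for a minimum 48 hr at 37 °C.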
TDP1 inh – TDP1 (human) enzyme inhibition; recombinant TDP1, AlphaScreen DNA substrate cleavage; Potency, µM (series often up to 130 µM), without a hit: at the top dose activity change, negative = inhibition, usual class: inhibitors; hit rate 0.28% among 350,000; AID 485290; also: nearly all actives have a fitted effect of over 40% in size
Target sequence (Q9NUW8 whole entry, looked up): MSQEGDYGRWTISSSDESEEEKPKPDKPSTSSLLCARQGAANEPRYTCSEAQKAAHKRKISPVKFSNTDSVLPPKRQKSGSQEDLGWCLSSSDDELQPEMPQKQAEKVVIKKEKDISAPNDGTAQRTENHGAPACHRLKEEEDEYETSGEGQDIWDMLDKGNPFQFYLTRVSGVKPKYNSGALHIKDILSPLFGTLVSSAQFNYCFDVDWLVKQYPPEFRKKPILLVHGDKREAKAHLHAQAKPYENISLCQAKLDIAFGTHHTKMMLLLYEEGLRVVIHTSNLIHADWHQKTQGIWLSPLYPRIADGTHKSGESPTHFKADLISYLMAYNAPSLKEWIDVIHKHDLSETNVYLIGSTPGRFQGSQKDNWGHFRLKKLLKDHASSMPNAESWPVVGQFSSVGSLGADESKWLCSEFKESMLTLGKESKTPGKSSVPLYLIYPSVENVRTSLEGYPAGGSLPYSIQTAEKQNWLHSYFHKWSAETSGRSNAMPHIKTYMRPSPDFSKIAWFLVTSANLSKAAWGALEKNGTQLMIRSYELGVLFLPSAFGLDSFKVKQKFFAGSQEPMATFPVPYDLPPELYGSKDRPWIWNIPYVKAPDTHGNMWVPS
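Steps: enzyme plus compound, 15 min RT; add biotin/phosphotyrosine-FITC oligonucleotide (15 nM final), react 5 min; add donor/acceptor beads (10 ug/ml final), 10 min; read AlphaScreen. Tdp1 at 1 nM final.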
PLK1 PBD block – PLK1 (human) polo-box domain binding inhibition | Plk1 PBD binding of FITC phosphopeptide, fluorescence polarization | Potency, µM, without a hit: max response, negative = inhibition, usual class: inhibitors | AID 720504 | hit rate 2.8% among 360,000 | P53350; also: series mostly up to about 57 µM; nearly all actives have a fitted effect of over 65% in size
VDR inh – vitamin D3 receptor (human) inhibition. P11473. Potency, µM, for the others: max response, negative = inhibition, actives largely listed as inhibitors. AID 504847. hit rate 0.93% among 400,000. VDR-SRC2-3 peptide fluorescence polarization, 2 h
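FP read-out; VDR + SRC2-3 coactivator peptide; 23 nl compound by pintool; 2 h RT incubation; reagents held at 4 deg C, protected from light.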
TDP1 cell CPT – growth inhibition of DT40 Tdp1-/-;hTDP1 cells with camptothecin (screen for TDP1 inhibitors); AID 686979; Potency, µM (titrated, usually from 46.2 µM), for the others: at the top dose activity change, negative = growth inhibition, actives largely listed as inhibitors; hit rate 12% among 420,000; chicken DT40 Tdp1-/-;hTDP1 cells + 20 nM CPT, ATP luminescence, 48 h; also: nearly all actives have a fitted effect of over 55% in size
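Cell growth measured by CellTiter-Glo luminescence after a minimum 48 h, 37 C compound exposure with 20 nM CPT in Tdp1-knockout DT40 cells stably expressing hTDP1, seeded 400/well; qHTS titration format.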
TbPYK confirm – confirmation of Trypanosoma brucei pyruvate kinase inhibitors | hit rate 67% among 890 | recombinant TbPYK, Kinase-Glo ATP luminescence | Potency, µM (series often up to 76.9 µM), without a hit: at the top dose activity change, negative = inhibition, hits mostly inhibitors | shares compounds with PLK1 PBD block; also: nearly all actives have a fitted effect of over 70% in size
TbPYK ADP-Glo – inhibits T. brucei pyruvate kinase in orthogonal ADP-Glo assay; Potency, µM (doses to about 76.9 µM), for inactives: top-dose activity change, negative = inhibition, most hits filed as inhibitors; recombinant TbPYK, ADP-Glo luminescence, 60 min; shares compounds with PLK1 PBD block; AID 720584; hit rate 62% among 890; also: nearly all actives have a fitted effect of over 75% in size
Numbers without * were called inactive; ? = inconclusive; . = no result shown; [ ] = remark or other dose. Calls follow the shape of the dose curve; as a rule, active = well fitted curve in the direction sought with a large enough effect; inconclusive = small, poorly fitted or top-dose-only effect, or another doubt; inactive = no such curve, though single readings can be large; an effect the other way counts as inactive or inconclusive. % is scaled to controls: 0 for no effect and ±100 for the full control effect; potency is read from the fitted curve at half-maximal effect.

SMILES	KAT2A inh	DT40 TDP1 no CPT	TDP1 inh	PLK1 PBD block	VDR inh	TDP1 cell CPT	TbPYK confirm	TbPYK ADP-Glo
O=C1c2ccccc2C(=O)N1CCCCON1C(=O)c2ccccc2C1=O	1.1%	-5.1%	3.2%	-9.5%	-27.5%	-18.8%	.	.
Cc1sc2nc(C3CC3)nc(N3CCN(C(=O)c4ccccc4F)CC3)c2c1C	-9.9%	?	.	-5.7%	-15.5%	?	.	.
CCCCCC(=O)NNC(=S)NC(=O)c1cccc([N+](=O)[O-])c1	-27.3%	13µM*	0.0%	15µM*	?	14.6µM*	11.2µM*	14.1µM*
Nc1nc2ccc([N+](=O)[O-])c(N)c2s1	-7.7%	?	7.9%	10.6µM*	-14.3%	?	?	31.6µM*
O=C1N(Cc2ccccc2)CC2(Br)COCOC12O (stereo unspecified)	.	3.26µM*	.	2.67µM*	?	2.31µM*	1.12µM*	3.55µM*
CSC1CCCCC1(O)CSc1nc2c(cc1C#N)CCCC2 (stereo unspecified)	-23.4%	?	1.1%	26.7µM*	-15.0%	-24.5%	7.94µM*	8.91µM*
CCOC(=O)Cn1c(=O)n(C2CCCCC2)c2nc(-c3ccc(C(C)C)cc3)nc(C(N)=O)c21	1.2%	.	5.3%	.	12.3%	.	.	.
COC(=O)C1CCN(Cc2ccc3c(c2)CN(C(=O)c2cc(C)oc2C)CCO3)CC1	.	-16.8%	.	.	.	22.3%[9.04 µM]	.	.
C[C@@]12C(=O)N(Cc3ccccc3)CC(=O)N1[C@H]1c3ccccc3OC[C@@H]1[C@@H]2c1ccccc1	-14.4%	?	0.4%	3.1%	-9.4%	?	.	.
CC(C)(C)c1ccc(C(=O)C2CCCN(C(=O)CCn3cncn3)C2)cc1 (stereo unspecified)	-29.6%	?	3.5%	-1.1%	12.8%	?	.	.
CC(C)CC1CC(=O)OC1(C)C(=O)CSc1nc2ccccc2s1 (stereo unspecified)	-5.7%	-22.1%	-5.8%	18.9µM*	-18.9%	-4.1%	?	?
CC[C@H](C)[C@H](NC(=O)[C@H](CCC(=O)O)NC(=O)CNC(=O)[C@H](CCCCN)NC(=O)[C@H](CCC(=O)O)NC(=O)[C@H](CCSC)NC(=O)[C@H](CCSC)NC(=O)[C@H](CCSC)NC(=O)[C@H](CCC(=O)O)NC(=O)CNC(=O)[C@H](CO)NC(=O)[C@H](CO)NC(=O)[C@H](CO)NC(=O)[C@@H](N)CC(N)=O)C(=O)N[C@@H](CCCCN)C(=O)O	21.4%	.	8.2%	.	0.0%	.	.	.
CC1(C)CC(=O)C(CSC(=O)c2ccccc2)C(=O)C1	.	13µM*	.	9.47µM*	.	13µM*	5.62µM*	14.1µM*
COC1=CC(=O)C(C2CC(=O)c3c(O)cc(O)cc3O2)=CC1=O (stereo unspecified)	.	2.59µM*	.	4.23µM*	79.4µM*	3.66µM*	15.8µM*	28.2µM*
Cc1c(CNCCCc2ccccc2)c(C(=O)O)c(C)n1Cc1ccccc1	2.4%	2.4%	8.0%	2.4%	-4.0%	-20.0%	.	.
CN(Cc1ccccc1)C(=O)c1ccc2c(c1)OCO2	-1.1%	-5.6%	3.2%	-4.9%	-15.2%	3.5%	.	.
CCOc1cc2[nH]c(=S)n(Cc3ccc(C(=O)NCCN(CC)CC)cc3)c(=O)c2cc1OCC	-3.8%	?	.	-13.3%	-10.9%	?	14.1µM*	14.1µM*
C[C@H]1Cc2c(COc3ccccc3)nc3c(c2CO1)CN(C(=O)c1cccnc1)CC3	.	.	6.8%[21 µM]	.	.	.	.	.
COc1ccc(Oc2c(O)c3ccccc3n(C)c2=O)cc1	-8.6%	?	5.1%	4.2%	-4.7%	0.3%	.	.
Cc1ccc(S(=O)(=O)N(C(=O)c2ccco2)c2cc3sc(=O)oc3c3ccccc23)cc1	?	2.59µM*	10.7%	-6.6%	20µM*	5.17µM*	-29.0%	?

Bioassay records deposited in PubChem BioAssay by National Center for Advancing Translational Sciences (NCATS).
